Results filed as inconclusive are left out. Where a call stands in place of a potency, no number is given. Activity calls are given as the source filed them. The call rests on the fitted dose curve; in most records, active means well fitted cell-killing curve with a large enough effect in the repeat runs; inconclusive means weak or mixed curves, or effect the other way; inactive means no such curve, though single readings can be large or run the other way.
assay: qHTS assay to identify small molecule agonists of the vitamin D receptor (VDR) signaling pathway - cell viability counter screen (AID 743224); conditions: VDR-bla HEK293T viability, CellTiter-Glo luminescence, 16 h; series mostly up to 62.6 µM; further: nearly all actives have a fitted effect of over 50% in size
Text: U.S. Tox21 Program National Center for Advancing Translational Sciences [NCATS] NIH Chemical Genomics Center [NCGC] U.S. Environmental Protection Agency [EPA] National Institutes of Environmental Health Sciences [NIEHS] National Toxicology Program [NTP] U.S. Food and Drug Administration [FDA] Tox21 Assay Overview: The vitamin D receptor (VDR), a member of nuclear hormone receptor superfamily, plays a critical role in calcium homeostasis and bone metabolism. It is also involved in cell differentiation and growth, and thrombogenicity. […] The cytotoxicity of the Tox21 compound library against the VDR-bla cell line was tested in parallel by measuring the cell viability using CellTiter-Glo assay (Promega, Madison, WI) in the same wells.
Tox21 Assay Protocol Summary: VDR-bla cells were dispensed at 2,000 cells/6 uL/well into black wall/clear-bottom 1536-well plates using a Multidrop Combi (Thermo Fisher Scientific, Waltham, MA) dispenser. After the assay plates were incubated at a 37C and 5% CO2 for 4 h, 23 nL of compounds dissolved in DMSO, positive controls or DMSO only was transferred to the assay plate by a Pintool station (Kalypsys, San Diego, CA). The plates were incubated at 37C and 5% CO2 for 16 h. After 1 uL of LiveBLAzerTM B/G FRET substrate was added using a Bioraptr Flying Reagent Dispenser (FRD) workstation (Beckman Coulter, Indianapolis, IN, USA), the plates were incubated at room temperature for 2 h, and fluorescence intensity was measured by an Envision plate reader (PerkinElmer, Shelton, CT). For cell viability readout that measures cytotoxicity, 3 ul/well of CellTiter-Glo reagent was added into the assay plates using a FRD. After 30 min incubation at room temperature, the luminescence intensity in the plates was measured using a ViewLux (PerkinElmer) plate reader.
Potency means the concentration at half of the fitted maximal effect.

| SMILES | Potency |
| --- | --- |
| ClCC(Cl)Cl | inactive |
| Cc1coc2c1CCC(C)C2 (stereo not given) | inactive |
| O=NN1CCN(N=O)CC1 | inactive |
| CC(C)NCC(O)c1ccc(N)c(C#N)c1 (stereo not given) | inactive |
| CCOP(=S)(OCC)SCSc1ccc(Cl)cc1 | inactive |
| COC(=O)C(c1ccccc1)C1CCCCN1 (stereo not given) | inactive |
| CCOC(=O)/C=C(C)/C=C/C[C@@H](C)CCCC(C)C | 34.7 µM (active) |
| C=C(C)CN(CC)c1c([N+](=O)[O-])cc(C(F)(F)F)cc1[N+](=O)[O-] | inactive |
| CCC(=O)C(CCN(C)C)(c1ccccc1)c1ccccc1 | inactive |
| O=[N+]([O-])c1ccc2c3c(cccc13)CC2 | inactive |
| C[N+](=O)[O-] | inactive |
| CCCCOC(=O)[C@@H](C)Oc1ccc(Oc2ccc(C#N)cc2F)cc1 | inactive |
| CC(C)(C)NCC(O)c1cc(Cl)c(N)c(Cl)c1 (stereo not given) | inactive |
| CC1(C)C(=O)NC(=O)NC1=O | inactive |
| O=CNC(N1CCN(C(NC=O)C(Cl)(Cl)Cl)CC1)C(Cl)(Cl)Cl (stereo not given) | inactive |
| ClC(Cl)C(Cl)Cl | inactive |
| COc1cccc2c1cc([N+](=O)[O-])c1c(C(=O)O)cc3c(c12)OCO3 | 15.5 µM (active) |
| N#CCBr | inactive |
| CCCCOC(=O)c1ccccc1N | inactive |
| O=C1OC(c2ccc(O)c(S(=O)(=O)O)c2)(c2ccc(O)c(S(=O)(=O)O)c2)c2c(Br)c(Br)c(Br)c(Br)c21 | inactive |

| SMILES | Potency |
| --- | --- |
| C[C@H]1CCC[C@H](O)CCCCCc2cc(O)cc(O)c2C(=O)O1 | inactive |
| O=[N+]([O-])c1cccc(O)c1 | inactive |
| c1cc2c(c(N3CCNCC3)c1)OCCO2 | inactive |
| CCOP(=S)(OCC)Oc1nc(Cl)n(C(C)C)n1 | inactive |
| COP(=S)(OC)Oc1c(Cl)cc(C)cc1Cl | inactive |
| O=C1CN=C(c2ccccc2)c2cc([N+](=O)[O-])ccc2N1 | inactive |
| CC(C)CC(N(C)C)C1(c2ccc(Cl)cc2)CCC1 (stereo not given) | inactive |
| O=C(CCCN1CCC(n2c(=O)[nH]c3ccccc32)CC1)c1ccc(F)cc1 | inactive |
| O=[N+]([O-])c1cccc2c([N+](=O)[O-])cccc12 | inactive |
| N#CC(O)c1ccccc1 (stereo not given) | inactive |
| CCN(Cc1ccc(Cl)nc1)/C(=C/[N+](=O)[O-])NC | inactive |
| Nc1cnn(-c2ccccc2)c(=O)c1Cl | inactive |
| CC(C(=O)c1ccccc1)N(C)C (stereo not given) | inactive |
| CCCCCCBr | inactive |
| CN1CCC(N(Cc2ccccc2)c2ccccc2)CC1 | inactive |
| CN/C(=N\[N+](=O)[O-])NCC1CCOC1 (stereo not given) | inactive |
| CCCCCCI | inactive |
| CNCC(=O)c1ccc(O)c(O)c1 | inactive |
| CCC1(c2ccccc2)C(=O)N=C(O)NC1=O (stereo not given) | inactive |
| CCOC(=O)C1(c2ccccc2)CCN(CCc2ccc(N)cc2)CC1 | inactive |

Reference: PubChem BioAssay (Tox21)
